# According to a collection of fitness landscapes (doi:10.1016/j.celrep.2020.107928):
# In all, about 81,000 sequences were measured (“one-hybrid fitness for binding parS DNA”: median about -0.17, highest 2% from about 0.51 on). What follows is part of a selection rich in the highest values, with near analogues and random picks from the rest.
# B1: Caulobacter ParB omega fusion; a variant is named by its letters at X, in order, B8GW30 (parent)
# chain: MESVVVGEPGMSEGRRGLGRGLSALLGEVDAAPAQAPGEQLGGSREAPIEILQRNPDQPRRTFREEDLEDLSNSIREKGVLQPILVRPSPDTAGEYQIVAGERAWRAAQRAGLKTVPIMVRELDDLAVLEIGIIENVQRADLNVLEEALSYKVLMEKFERTQENIAQTIGKSXSHVANXMRLLXLPDEVQSYLVSGELTAXHARAIAAAADPVALAKQIIEGGLSVRETEALARKAPNLSAGKSKGGRPPRVKDTDTQALESDLSSVLGLDVSIDHRGSTGTLTITYATLEQLDDLCNRLTRGI
# Variants of: B1
# Test: one-hybrid fitness for binding parS DNA (scaled: cognate 1, non-cognate 0); higher = stronger binding
# Details: with parS DNA site
# In short: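 Fitness is the rescaled log change in variant-to-wild-type read ratio, measured by Illumina sequencing of plasmids before and after bacterial one-hybrid selection. The scale puts cognate at 1 and non-cognate at 0. Selection of Caulobacter ParB libraries, four specificity codons randomised, took place in E. coli USO with a HIS3 reporter, site 19 bp from the promoter, over 48 hours at 37°C on M9-minus-histidine with 0.1 mM IPTG and 5 mM 3-AT.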
row,Variant,one-hybrid fitness for binding parS DNA
1,RMLH,0.275
2,RMDP,≤ 0.2
3,RMNY,0.529
4,RMDS,1.02
5,RMRN,0.418
6,RMRS,0.868
7,RMLS,1.04
8,RMDD,≤ 0.2
9,RMLN,0.439
10,RMDY,0.405
11,RMRP,≤ 0.2
12,FDLP,≤ 0.2
13,LARN,≤ 0.2
14,YKTN,≤ 0.2
15,PMMG,≤ 0.2
16,TDRN,≤ 0.2
17,IALI,≤ 0.2
18,HAQR,≤ 0.2
19,LQQY,≤ 0.2
20,RMNH,0.287
21,RMYN,0.47
22,RMYH,0.234
23,RMNP,≤ 0.2
24,RMYS,1.01

row,Variant,one-hybrid fitness for binding parS DNA
1,RMNS,0.911
2,AHEC,≤ 0.2
3,EPSR,≤ 0.2
4,TPDV,≤ 0.2
5,PQMC,≤ 0.2
6,RNTG,0.908
7,RNTP,≤ 0.2
8,RNTH,≤ 0.2
9,RNTS,0.964
10,RNTT,0.746
11,RNTC,0.865
12,RNTD,≤ 0.2
13,RNTR,≤ 0.2
14,RNTN,0.357
15,RNTY,0.368
16,RNTM,0.233
17,RNTK,≤ 0.2
18,NCAN,≤ 0.2
19,MWTR,≤ 0.2
20,DRQW,≤ 0.2
21,ADQL,≤ 0.2
22,NGAG,≤ 0.2
23,HAPM,≤ 0.2
24,HNLP,≤ 0.2

row,Variant,one-hybrid fitness for binding parS DNA
1,SYAS,≤ 0.2
2,RFDD,≤ 0.2
3,AFDG,≤ 0.2
4,NFNG,≤ 0.2
5,RFNG,1
6,RFDG,0.814
7,DFNG,≤ 0.2
8,LMSV,≤ 0.2
9,AAST,≤ 0.2
10,SSPQ,≤ 0.2
11,THVR,≤ 0.2
12,DHYT,≤ 0.2
13,GFSS,≤ 0.2
14,RYVR,≤ 0.2
15,RYKN,0.394
16,RYKT,0.708
17,RYKH,≤ 0.2
18,RYVT,0.716
19,RYVK,≤ 0.2
20,HYNK,≤ 0.2
21,QWNN,≤ 0.2
22,PIAM,≤ 0.2
23,LLNT,≤ 0.2
24,MIIT,≤ 0.2

row,Variant,one-hybrid fitness for binding parS DNA
1,IARP,≤ 0.2
2,RGVW,≤ 0.2
3,RRKN,0.84
4,RCNM,0.349
5,RRDM,≤ 0.2
6,RRKD,≤ 0.2
7,RRNM,0.656
8,RRKP,0.338
9,RRVM,≤ 0.2
10,RCKN,0.463
11,RRKS,0.684
12,RRVN,0.268
13,RCKM,0.402
14,RRKM,0.802
15,IVNW,≤ 0.2
16,TART,≤ 0.2
17,ACQS,≤ 0.2
18,MKRG,≤ 0.2
19,RRYM,0.206
20,RRVH,≤ 0.2
21,RRVP,≤ 0.2
22,RRRM,0.762
23,RCRM,0.365
24,RRVS,0.708

row,Variant,one-hybrid fitness for binding parS DNA
1,RCKH,≤ 0.2
2,RRVD,≤ 0.2
3,RRKH,0.623
4,GKVS,≤ 0.2
5,NRQG,≤ 0.2
6,ATIC,≤ 0.2
7,YVNR,≤ 0.2
8,QQAI,≤ 0.2
9,RVIA,0.522
10,RVPA,0.324
11,SVIA,≤ 0.2
12,RVSA,0.581
13,RVHA,0.552
14,PVHA,≤ 0.2
15,NVWA,≤ 0.2
16,DVWA,≤ 0.2
17,PVSA,≤ 0.2
18,RVWA,0.616
19,TLSH,≤ 0.2
20,DKSV,≤ 0.2
21,GGQR,≤ 0.2
22,GCKT,≤ 0.2
23,HKHC,≤ 0.2
24,EMRS,≤ 0.2

row,Variant,one-hybrid fitness for binding parS DNA
1,QDPW,≤ 0.2
2,RVNA,0.602
3,RVQA,0.597
4,RVYA,0.64
5,RVMA,0.545
6,NVNA,≤ 0.2
7,PVNA,≤ 0.2
8,RVEA,0.483
9,NVYA,≤ 0.2
10,DVMA,≤ 0.2
11,EVQA,≤ 0.2
12,NVQA,≤ 0.2
13,FHNR,≤ 0.2
14,KHET,≤ 0.2
15,LGQH,≤ 0.2
16,KKTT,≤ 0.2
17,TGPM,≤ 0.2
18,PPMA,≤ 0.2
19,WVPV,≤ 0.2
20,GEND,≤ 0.2
21,TSEH,≤ 0.2
22,DVGA,≤ 0.2
23,NVRA,≤ 0.2
24,CVLA,≤ 0.2

row,Variant,one-hybrid fitness for binding parS DNA
1,RVLA,0.565
2,RVGA,0.565
3,NVLA,≤ 0.2
4,RVRA,0.689
5,DVRA,≤ 0.2
6,RVDA,0.556
7,PVGA,≤ 0.2
8,NVDA,≤ 0.2
9,EWRT,≤ 0.2
10,LSNV,≤ 0.2
11,LQAW,≤ 0.2
12,ESFC,≤ 0.2
13,WPSS,≤ 0.2
14,KRVW,≤ 0.2
15,IRFN,≤ 0.2
16,FLDR,≤ 0.2
17,MLTT,≤ 0.2
18,YVRR,≤ 0.2
19,RCPV,≤ 0.2
20,NVCA,≤ 0.2
21,RVCA,0.608
22,KMLT,≤ 0.2
23,WVPC,≤ 0.2
24,CYWL,≤ 0.2

row,Variant,one-hybrid fitness for binding parS DNA
1,QPKK,≤ 0.2
2,VRCA,≤ 0.2
3,RHKQ,≤ 0.2
4,RHVC,0.773
5,RHKM,0.358
6,RHKC,0.858
7,RHVR,≤ 0.2
8,RHVQ,≤ 0.2
9,SHAT,≤ 0.2
10,DRYP,≤ 0.2
11,IQCS,≤ 0.2
12,TYDM,≤ 0.2
13,RGKN,0.369
14,RGKS,0.927
15,RGVS,0.516
16,RGKY,0.436
17,RGVP,≤ 0.2
18,RGVN,≤ 0.2
19,RGKD,≤ 0.2
20,RGVT,0.33
21,RGKT,0.712
22,LSNY,≤ 0.2
23,WVRY,≤ 0.2
24,MIPI,≤ 0.2

row,Variant,one-hybrid fitness for binding parS DNA
1,GELY,≤ 0.2
2,GYSK,≤ 0.2
3,QACE,≤ 0.2
4,NCKN,≤ 0.2
5,VNAS,≤ 0.2
6,DRKA,≤ 0.2
7,RRKA,0.532
8,RRVA,0.78
9,NRKA,≤ 0.2
10,NRVA,≤ 0.2
11,YMAC,≤ 0.2
12,EHCS,≤ 0.2
13,RYLK,≤ 0.2
14,RYQC,0.898
15,RYLC,0.955
16,RYQN,0.318
17,RYHC,0.949
18,RYHY,0.423
19,RYSK,≤ 0.2
20,RYHR,≤ 0.2
21,RYSC,0.929
22,RYSF,≤ 0.2
23,RYQP,≤ 0.2
24,RYLR,≤ 0.2

row,Variant,one-hybrid fitness for binding parS DNA
1,SLCV,≤ 0.2
2,CHLH,≤ 0.2
3,CAHG,≤ 0.2
4,MLWF,0.204
5,KWCS,≤ 0.2
6,VPGF,≤ 0.2
7,PGPY,≤ 0.2
8,ELLG,≤ 0.2
9,NRNN,≤ 0.2
10,TSHR,≤ 0.2
11,SYEV,≤ 0.2
12,RYCF,≤ 0.2
13,RYWC,0.887
14,RYCR,≤ 0.2
15,RYYR,≤ 0.2
16,RYYC,0.975
17,RYWF,0.258
18,RYRC,0.798
19,RYRM,0.328
20,RYRK,≤ 0.2
21,RYCC,0.903
22,RYWR,≤ 0.2
23,RYYQ,≤ 0.2
24,QPAG,≤ 0.2

row,Variant,one-hybrid fitness for binding parS DNA
1,WKQT,≤ 0.2
2,SDLQ,≤ 0.2
3,CPED,≤ 0.2
4,GWLY,≤ 0.2
5,RYGP,≤ 0.2
6,RYGC,0.914
7,RYGH,≤ 0.2
8,DNPV,≤ 0.2
9,RFHG,0.974
10,NFHG,≤ 0.2
11,RFRG,0.992
12,RFCG,0.895
13,SFCG,≤ 0.2
14,DFRG,≤ 0.2
15,DFHG,≤ 0.2
16,NFCG,≤ 0.2
17,NFYG,≤ 0.2
18,DFYG,≤ 0.2
19,NFRG,≤ 0.2
20,RFYG,0.899
21,QYLK,≤ 0.2
22,ALTP,≤ 0.2
23,ELKN,≤ 0.2
24,VNHC,≤ 0.2

row,Variant,one-hybrid fitness for binding parS DNA
1,DHWC,≤ 0.2
2,FRFT,≤ 0.2
3,TDKR,≤ 0.2
4,FTYC,≤ 0.2
5,QQPP,≤ 0.2
6,WLFI,≤ 0.2
7,AEPL,≤ 0.2
8,DFLG,≤ 0.2
9,RFLG,0.891
10,RFGD,≤ 0.2
11,NFGG,≤ 0.2
12,RFLH,0.217
13,RFGG,0.918
14,QKFT,≤ 0.2
15,TIPM,≤ 0.2
16,NRAA,≤ 0.2
17,DRFA,≤ 0.2
18,DRAA,≤ 0.2
19,NRFA,≤ 0.2
20,RRFA,0.806
21,RRAA,0.724
22,RAFI,≤ 0.2
23,DPVD,≤ 0.2
24,RHVP,≤ 0.2

row,Variant,one-hybrid fitness for binding parS DNA
1,RHKG,0.879
2,RHKH,0.248
3,RHKD,≤ 0.2
4,RHVH,≤ 0.2
5,RHVG,0.847
6,QEEC,≤ 0.2
7,PYTA,≤ 0.2
8,QTGF,≤ 0.2
9,RWHG,0.754
10,RWHH,≤ 0.2
11,RWLY,0.266
12,RWNP,≤ 0.2
13,RWNN,0.355
14,RWRQ,≤ 0.2
15,RWRY,0.494
16,RWLG,0.685
17,RWHP,≤ 0.2
18,RWRG,0.881
19,RWNG,0.797
20,RWLF,≤ 0.2
